Experimental data as given in ChEMBL document CHEMBL4513155, “CO-ADD screening of University of Sydney (Australia) compounds” (2021).
Measured potencies and affinities stand elsewhere.

Columns and labels:
Klebsiella pneumoniae = settings: Concentration 32 ug.mL-1; ASSAY_TEST Inhibition of Bacterial Growth; detection method Absorption (OD600); MEDIA CAMHB; plate type 384well; NBS; CORNING #3640; time 18 hr
Candida albicans = settings: 32 ug/mL
Cryptococcus neoformans = settings: Concentration 32 ug.mL-1; ASSAY_TEST Inhibition of Fungal Growth; detection method Resazurin; Absorption (OD600-OD570); plate type 384well; NBS; CORNING #3640

Row | Structure (SMILES) | Inhibition (Klebsiella pneumoniae) | Inhibition (Candida albicans) | Inhibition (Cryptococcus neoformans)
1 | Fc1ccc(CCOc2cncc3nnc(-c4ccc(C(F)(F)F)nc4)n23)cc1F | -0.34% | 2.23% | -5.49%
2 | Fc1ccc(CCOc2cncc3nnc(-c4ccc(Cl)cc4)n23)cc1F | -4.32% | 7.82% | -0.27%
3 | CN(C)C(COc1cncc2nnc(-c3ccc(C#N)cc3)n12)c1ccc(F)c(F)c1 (stereo unspecified) | 3.41% | 5.98% | -16.61%
4 | O.O=C1c2cccc3c(-n4cc(CN5CCCNCCN(Cc6cn(-c7ccc8c9c(cccc79)C(=O)N(CCCO)C8=O)nn6)CCCNCC5)nn4)ccc(c23)C(=O)N1CCCO.[Cl-].[Cl-].[Zn+2] | 2.32% | 7.28% | -0.18%
5 | CCN1C(=O)c2cccc3c(-c4cn(CCN5CCCNCCN(CCn6cc([C@]7(O)CC[C@H]8[C@@H]9CCc%10cc(O)ccc%10[C@H]9CC[C@@]87C)nn6)CCCNCC5)nn4)ccc(c23)C1=O.OCCN1CCN(CCCN2c3ccccc3Sc3ccc(Cl)cc32)CC1.[O-][Cl+3]([O-])([O-])[O-].[O-][Cl+3]([O-])([O-])[O-].[Zn+2] | -7.97% | 5.51% | 7.03%
6 | COC(COc1cncc2nnc(-c3ccc(C#N)cc3)n12)c1ccc(F)c(F)c1 (stereo unspecified) | -1.15% | 2.84% | -10.36%
7 | N#Cc1ccc(-c2nnc3cncc(OCC(O)c4ccc(F)c(F)c4)n23)cc1 (stereo unspecified) | -1.23% | 4.19% | -9.99%
